In PubChem BioAssay AID463173 (ICCB-Longwood Screening Facility, Harvard Medical School, 2010):
Screen size: about 52,000 compounds; about 4,300 (8.3%) were called active. No stated cut-off is given here; in the data, active means survival mostly below about 52% (no sharp cut-off); inactive means mostly above about 56%. Many of the other results were omitted from the sample, so actives are more common in it than they were.

test system: DeltatarO mutant; assay: S. aureus survival, RN4220 and DeltatarO strains – OD600, teichoic acid synthesis inhibitors, primary screen (AID 463173); conditions: S. aureus RN4220 wild type/DeltatarO growth, OD600, 18 h, active compounds read low, screened at 18.75 µg/mL (by protocol)

Row | Structure (SMILES) | survival
1 | COc1ccc(CNC(=O)Cc2ccc(NC(=O)N3CCSc4ncccc43)cc2)cc1 | 95% (inactive)
2 | O=C(Nc1ccccc1F)c1oc2ccccc2c1NC(=O)c1c(F)cccc1F | 26% (active)
3 | O=c1oc2ccccc2n1CCCOc1ccccc1Cl | 3% (active)
4 | O=C(Nc1cccc(F)c1)/C(=C\c1cccs1)NC(=O)c1cccs1 | 79% (inactive)
5 | COc1ccc(-n2cnc3cc(C(=O)NCCC4=CCCCC4)ccc32)cc1 | 75% (inactive)
6 | COc1cccc(C(=O)Nc2nc(-c3nnn(-c4ccccc4C(F)(F)F)c3C)ns2)c1 | 87% (inactive)
7 | CC(C)c1nnc(N2C(=O)c3oc4ccccc4c(=O)c3C2c2cccc(O)c2)s1 (centres undefined) | 62% (inactive)
8 | Cc1ccc(NC(=O)Cn2c(CCC(=O)O)ccc2-c2ccc(Cl)cc2)cc1 | 53% (inactive)
9 | Cn1c(=O)oc2cc(S(=O)(=O)N3CCCC(C(=O)NCc4ccc(F)cc4)C3)ccc21 (centres undefined) | 131% (inactive)
10 | Cc1cc(=O)n2c([nH]c3ccccc32)c1C(=O)O | 61% (inactive)
11 | COc1ccc(CCNC(=O)CCc2c(C)nc3c4cccnc4nn3c2C)cc1OC | 87% (inactive)
12 | COc1ccc(Nc2cc(C)c3cc(NC(=O)c4cc(OC)cc(OC)c4)ccc3n2)cc1 | 94% (inactive)
13 | COc1ccccc1CNC(=O)c1cc2c(s1)-c1ccc(Cl)cc1SC2 | 79% (inactive)
14 | O=C(NCc1ccccc1Cl)c1ccc2c(c1)N(Cc1ccccc1)C(=O)c1ccccc1S2 | 144% (inactive)
15 | Cc1ccc(C)c(NC(=O)CN(C)S(=O)(=O)c2cccc3cccnc23)c1 | 85% (inactive)
16 | O=C(CSc1nccn1Cc1ccc(Cl)cc1)NC1CCCC1 | 83% (inactive)
17 | O=C(CN1C(=O)CC(c2ccco2)Sc2ccccc21)Nc1cccc(C(F)(F)F)c1 (centres undefined) | 103% (inactive)
18 | Cc1cn2c(=O)c(S(=O)(=O)NCc3ccccc3Cl)c(C)nc2s1 | 66% (inactive)
19 | COc1ccc(S(=O)(=O)N(CC(=O)NCCSCc2ccccc2)c2ccc(C)cc2)cc1 | 54% (inactive)
20 | Cc1ccc(NC(=O)CN(CCc2ccccc2)S(=O)(=O)c2ccccc2)c(C)c1 | 38% (active)
21 | Cc1nnc2c(N3CCN(c4ccccc4F)CC3)nc3ccc(C(=O)c4ccccc4)cc3n12 | 93% (inactive)
22 | Cc1ccc(N2CC(NC(=O)C3CCCC3)CC2=O)cc1C (centres undefined) | 103% (inactive)
23 | CN(C)CCN(Cc1ccccc1)S(=O)(=O)c1ccc2[nH]c(=O)ccc2c1 | 95% (inactive)
24 | CC1CCN(c2nc3c(-c4cccc(Br)c4)nnn3c3ccccc23)CC1 | 104% (inactive)

Row | Structure (SMILES) | survival
25 | Cc1ccc(NC(=O)C(=O)NCC(c2cccnc2)N2CCN(c3ccccc3F)CC2)cc1Cl (centres undefined) | 73% (inactive)
26 | Cc1ccc(CN2CCCn3nc(C(=O)NC(C)C)cc3C2=O)cc1 | 0% (active)
27 | COc1ccc(NC(=O)c2oc3ccccc3c2NC(=O)Cc2coc3cc(C)ccc23)cc1 | 70% (inactive)
28 | CCc1nccn1S(=O)(=O)c1cc(Br)ccc1Br | 43% (active)
29 | Cn1c(=O)c2c(nc(SCC(=O)Nc3ccc(F)cc3)n2Cc2ccccc2)n(C)c1=O | 89% (inactive)
30 | CCc1ccc2oc(-c3ccc(C)c(NC(=O)c4ccc(C#N)cc4F)c3)nc2c1 | 74% (inactive)
31 | Cc1cccc(NC(=O)C2CCCN(S(=O)(=O)c3c(C)noc3/C=C/N(C)C)C2)c1C (centres undefined) | 84% (inactive)
32 | Cc1c(NC(=O)c2cccs2)cccc1-c1nc2cc(Cl)ccc2o1 | 42% (inactive)
33 | Cc1ccc(-c2nc3sc(CCNC(=O)c4ccco4)c(C)n3n2)cc1 | 87% (inactive)
34 | COc1ccc(NC(=O)c2ccco2)cc1NC(=O)COc1ccc(C)cc1C | 56% (inactive)
35 | Cc1ccc(C(C(=O)NCc2ccccc2)N(C(=O)C2COc3ccccc3O2)c2cccc(O)c2)o1 (centres undefined) | 45% (active)
36 | CCN(CC)S(=O)(=O)c1cccc(C(=O)Nc2ccccc2C(=O)Nc2ccc(OC)cc2)c1 | 78% (inactive)
37 | COc1cccc(CNC(=O)COCc2cc(-c3ccc4c(c3)OCO4)on2)c1 | 37% (active)
38 | COc1ccc(C(CNC(=O)COc2ccc(Cl)c(C)c2)N2CCOCC2)cc1 (centres undefined) | 63% (inactive)
39 | Cc1cc(C)c(NC(=O)C(C)n2nc(C)c3sc4ccccc4c3c2=O)c(C)c1 (centres undefined) | 60% (inactive)
40 | Cc1cc(C)c2oc(C(=O)Nc3c(C(=O)Nc4ccccc4)oc4ccccc34)cc(=O)c2c1 | 51% (active)
41 | COc1cc2c(cc1OC)C(COc1ccccc1OC)N(C(=O)c1ccc(S(=O)(=O)N3CCCC3)cc1)CC2 (centres undefined) | 32% (active)
42 | CCOC(=O)c1cccc(NC(=O)CCS(=O)(=O)c2ccc3c(c2)CC(=O)N3C)c1 | 102% (inactive)
43 | COc1ccc(OC)c(S(=O)(=O)Nc2cc3c(cc2C)n(C)c(=O)c(=O)n3C)c1 | 84% (inactive)
44 | COc1ccc(CNc2nc(-c3ccco3)nn2S(=O)(=O)c2ccc(Cl)cc2)cc1OC | 61% (inactive)
45 | COc1ccc2oc(=O)c(C(=O)Nc3ccc(C(=O)O)cc3)cc2c1 | 136% (inactive)
46 | CCCCC(=O)Nc1cccc(-c2nc3ccccc3s2)c1 | 41% (active)
47 | CCOc1ccc(-c2nc3c(c(CC)nn3-c3ccccc3)c3cc(OC)c(OC)cc23)cc1 | 78% (inactive)
48 | Cc1ccc2c(Sc3ccccc3)c(C(=O)NCc3ccccc3F)[nH]c2c1 | 90% (inactive)

Row | Structure (SMILES) | survival
49 | O=C(CCS(=O)(=O)c1cc(Br)cc2c1N(C(=O)C1CC1)CC2)N1CCN(c2ccccc2)CC1 | 91% (inactive)
50 | Cc1cccc(N2CCN(C(=O)CCn3c(=O)c4cccn4c4cccnc43)CC2)c1C | 59% (inactive)
51 | CCc1ccc(S(=O)(=O)Nc2cc3c(C(=O)OCc4ccccc4)c(C)oc3c3ccccc23)cc1 | 60% (inactive)
52 | CCOC(=O)c1ccc(NC(=O)C(Cc2ccccc2)NS(=O)(=O)c2ccc(Br)s2)cc1 (centres undefined) | 90% (inactive)
53 | Clc1cccc(N2CCN(c3ncnc4c3nc3n4CCCC3)CC2)c1 | 114% (inactive)
54 | CCOc1ccc(N2CC(c3nc4ccccc4n3CCCOc3ccccc3OC)CC2=O)cc1 (centres undefined) | 81% (inactive)
55 | CCC(C)NC(=O)CSc1nc2cc3c(cc2c(=O)n1CCCCCC(=O)NCc1ccc(OC)cc1)OCO3 (centres undefined) | 76% (inactive)
56 | Nc1nn(-c2ccccc2)nc1C(=O)OCc1ccc(Cl)cc1 | 44% (active)
57 | CCc1ccc(Cn2c(CNS(=O)(=O)c3ccc4c(c3)CCCC4)nc3cccnc32)cc1 | 102% (inactive)
58 | Cc1ccc(NC(=O)CCCn2c3ccccc3c(=O)c3cc(C)ccc32)c(Br)c1 | 38% (active)
59 | CCOc1ccc(CC(=O)Nc2c(C(=O)c3ccc(Cl)cc3)oc3ccccc23)cc1OCC | 48% (inactive)
60 | CCCC(=O)Nc1nc2ccc(S(C)(=O)=O)cc2s1 | 93% (inactive)
61 | Cc1cccc(-c2noc(-c3ccc(N4CCOCC4)c([N+](=O)[O-])c3)n2)c1 | 67% (inactive)
62 | Cc1cccc(-c2nc(CCNC(=O)c3ccco3)cs2)c1 | -5% (active)
63 | Cc1cccc(OCc2nnc(SC(C)C(=O)O)n2Cc2ccccc2)c1 (centres undefined) | 103% (inactive)
64 | CCc1cccc(C)c1NC(=O)C1CCN(S(=O)(=O)c2c(C)noc2/C=C/c2c(C)cc(C)cc2C)CC1 | 81% (inactive)
65 | CC(C(=O)NCc1ccccc1)n1ccc2cc(S(=O)(=O)N3CCCC3)ccc21 (centres undefined) | 20% (active)
66 | CCS(=O)(=O)c1ncc(N(Cc2ccccc2)Cc2ccco2)c(C(=O)Nc2ccccc2C)n1 | 45% (active)
67 | CCc1nn(CC(=O)NCCC(C)C)c(=O)c2cc3occc3n12 | 125% (inactive)
68 | COc1ccc(S(=O)(=O)Nc2cc3c(C(=O)OC(C)C)c(C)oc3c3ccccc23)cc1 | 38% (active)
69 | CCOc1ccc(C(=O)Nc2cccc(-c3nc4cccnc4s3)c2C)cc1OCC | 90% (inactive)
70 | CCN(CC)CCNC(=O)c1cc(-c2ccc(Br)s2)nc2ccccc12 | 28% (active)
71 | CS(=O)(=O)NCCc1csc2nc(-c3ccccc3)nn12 | -2% (active)
72 | O=C(Cn1c(=O)n(-c2cccc(Cl)c2)c(=O)c2sc3ccccc3c21)NC1CCCCC1 | 127% (inactive)

Row | Structure (SMILES) | survival
73 | CCOC(=O)c1sc(NC(=O)CSc2nnc(Cn3nnc4ccccc43)n2C)nc1C | 94% (inactive)
74 | Cc1ccc(C)c(CSc2nc(-c3ccccc3F)nc3c2Cc2c(CO)cnc(C)c2O3)c1 | 108% (inactive)
75 | CCOC(=O)c1c(C)[nH]c(CCC(=O)Nc2cc(Cl)ccc2OC)c1C | 94% (inactive)
76 | COc1ccc(C(=O)N/N=C2/SCC(=O)N2C)c(OC)c1 | 69% (inactive)
77 | O=C1Nc2nc(=O)nc3[nH]c(=O)nc(n23)N1 | 97% (inactive)
78 | CCCCN1C(=O)C(O)(c2c(C)[nH]c3ccccc23)c2ccccc21 (centres undefined) | 51% (inactive)
79 | O=c1c2sc3ccccc3c2n(Cc2cccc(Cl)c2)c(=O)n1Cc1ccccc1 | 66% (inactive)
80 | NNC(=O)CSc1c(-c2cccs2)[nH]c2ccccc12 | 84% (inactive)
81 | CCCCN(c1ccccc1)S(=O)(=O)c1cc2c3c(c1)C(C)C(=O)N3CCC2 (centres undefined) | 69% (inactive)
82 | O=S(=O)(Nc1ccc(Br)cc1F)c1ccc2nc(-c3ccccc3)[nH]c2c1 | 72% (inactive)
83 | Cc1nc2sccn2c(=O)c1S(=O)(=O)Nc1cccc(Cl)c1C | 68% (inactive)
84 | CCOC(=O)C(Cc1c[nH]c2ccccc12)NC(=O)COc1ccc(CC)cc1 (centres undefined) | 33% (active)
85 | Cn1c(=O)n(Cc2ccccc2Cl)c(=O)c2c1nc1n2CCN1c1ccccc1 | 73% (inactive)
86 | Cc1nn2cc(-c3ccc(OC(C)C)cc3)nc2s1 | 84% (inactive)
87 | Cc1ccc2oc(C(=O)Nc3ccc(S(=O)(=O)N4CCCC(C)C4)cc3)cc(=O)c2c1 (centres undefined) | 69% (inactive)
88 | Cc1ccc(CN2C(=O)C(O)(c3c(C)[nH]c4ccccc34)c3ccccc32)cc1 (centres undefined) | 101% (inactive)
89 | CCOc1ccc(S(=O)(=O)N2CCN(Cc3nc4ccc(C)cc4o3)CC2)cc1 | 73% (inactive)
90 | CCOC(=O)c1c(S(=O)(=O)N2CCCC(C(=O)Nc3ccc(OCC)cc3)C2)c(C)n(C)c1C (centres undefined) | 99% (inactive)
91 | Cc1nn(C(=O)c2cccc(Cl)c2)c(C)c1S(=O)(=O)N1CCOCC1 | 82% (inactive)
92 | CC(=O)c1cccc(NC(=O)c2ccc3c(c2)CCN3S(=O)(=O)c2ccccc2)c1 | 44% (active)
93 | Cc1ccc(NC(=O)C(Cc2ccccc2)NS(=O)(=O)c2cccc3nsnc23)c(C)c1 (centres undefined) | 125% (inactive)
94 | CCOC(=O)c1c(NC(=O)c2cc(=O)c3c(C)cc(C)cc3o2)sc(C)c1C | 61% (inactive)
